# Measurements: the supplement of paper PMC3414501
# Where a name gives a salt, the structure may show the parent alone. Values without a mark were called inactive.
# Tests used:
# [1] = tested on: S. cerevisiae SK1 pCDA2-eGFP (USY613), sporulating; test: CDA2-GFP sporulation assay sensitivity score (z-score vs DMSO controls); higher = stronger inhibition of sporulation, active = hit call of the paper;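 further: active if sensitivity score above 5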
# [2] = tested on: S. cerevisiae AD1-9 (efflux-pump deficient), vegetative growth in YPD; test: growth sensitivity score (doubling time z-score vs DMSO controls); higher = slower growth, strongly negative scores also mark growth inhibition (complete suppression), active = hit call of the paper
# Summary of the method: (§1)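 Optical density of Saccharomyces cerevisiae cultures in microtiter plates was followed every 15 min for 24 hours after seeding at an OD600 of 0.065. Eight solvent-only wells were run per experiment. Growth sensitivity scores were found by subtracting the solvent-only mean from the compound mean and dividing by the solvent-only standard deviation.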
# [3] = tested on: S. cerevisiae BY4741 (wild-type), vegetative growth in YPD; test: as above
# Summary of the method: as §1
# [4] = stock concentration (mM, diluted 1:100): 11.3
# [5] = stock concentration (mM, diluted 1:100): 10
# [6] = stock concentration (mM, diluted 1:100): 8.9
# [7] = stock concentration (mM, diluted 1:100): 9.7
compound,measurement,setting,value
CC(C)CC(N(C)C)C1(c2ccc(Cl)cc2)CCC1 (centres undefined) [Sibutramine],CDA2-GFP sporulation assay sensitivity score,[1]; [4],3.27
same,growth sensitivity score,[2]; [4],5.47 (active)
same,growth sensitivity score,[3]; [4],3.69 (active)
CC[C@@H]1C=CC=CC[C@H](C)[C@@H](O)[C@@H](C)C(=O)[C@H](C)[C@@H](O)[C@H](C)C(=O)[C@H](C)[C@@H](O)[C@H](C)C=CC(=O)O[C@H]2[C@@H](C)[C@@H](CC1)O[C@@]1(CC[C@@H](C)[C@@H](C[C@H](C)O)O1)[C@@H]2C [Oligomycin c],CDA2-GFP sporulation assay sensitivity score,[1]; [5],-1.43
same,growth sensitivity score,[2]; [5],0.66
same,growth sensitivity score,[3]; [5],1.53
N=C(NCc1ccc(Cl)cc1)SCCCc1c[nH]cn1 [Clobenpropit],CDA2-GFP sporulation assay sensitivity score,[1]; [5],1.25
same,growth sensitivity score,[2]; [5],0.21
same,growth sensitivity score,[3]; [5],0.09
CS(=O)(=O)Nc1ccc(Cc2noc(-c3ccc4[nH]cc(CCN)c4c3)n2)cc1,CDA2-GFP sporulation assay sensitivity score,[1]; [5],2.55
same,growth sensitivity score,[2]; [5],-0.07
same,growth sensitivity score,[3]; [5],0.39
COc1ccc(C(CN(C)C)C2(O)CCCCC2)cc1 (centres undefined) [Venlafaxine hydrochloride],CDA2-GFP sporulation assay sensitivity score,[1]; [6],-0.02
same,growth sensitivity score,[2]; [6],-1.06
same,growth sensitivity score,[3]; [6],-0.63
CN=C1CN(O)C(c2ccccc2)=c2cc(Cl)ccc2=N1 [Chlordiazepoxide],CDA2-GFP sporulation assay sensitivity score,[1]; [5],1.73
same,growth sensitivity score,[2]; [5],0.94
same,growth sensitivity score,[3]; [5],1.44
C[C@]12CC[C@H](O)CC1=CC[C@@H]1[C@@H]2CC[C@]2(C)C(=O)CC[C@@H]12 [Dehydroepiandrosterone],CDA2-GFP sporulation assay sensitivity score,[1]; [5],15.7 (active)
same,growth sensitivity score,[2]; [5],70.9 (active)
same,growth sensitivity score,[3]; [5],7.64 (active)
CN1CCC(c2ccc(F)cc2)C(COc2ccc3c(c2)OCO3)C1 (centres undefined) [Methyl paroxetine],CDA2-GFP sporulation assay sensitivity score,[1]; [7],0.37
same,growth sensitivity score,[2]; [7],35 (active)
same,growth sensitivity score,[3]; [7],2.48 (active)
